Reference: PubChem BioAssay (NCI)
About 79,000 compounds went through this panel and 15% of them were active in at least one assay; those are over-represented in the sample as a whole. Active and inactive are the calls of the source. No stated cut-off is given here; in the data, active means growth inhibition above about 70%; inactive means the rest.

Tests used:
[1] = NCI Yeast Anticancer Drug Screen. Data for the rad52 strain (AID 147);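 further: 0% = growth of vehicle-treated control cultures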; details: S. cerevisiae rad52 mutant growth inhibition, stronger effect = higher value
In short: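 Yeast strain carrying a DNA damage repair alteration was exposed to test compounds. Growth inhibition was measured relative to vehicle-treated controls.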

[2] = NCI Yeast Anticancer Drug Screen. Data for the wt1 strain (AID 149);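 further: 0% = growth of vehicle-treated wt1 cultures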; details: S. cerevisiae wt1 strain (SPY 50644) growth inhibition, stronger effect = higher value
In short: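 Measured: growth of wt1 yeast under compound versus vehicle treatment, reported as inhibition.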

[3] = NCI Yeast Anticancer Drug Screen. Data for the rad50EPP+ strain (AID 151);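 further: 0% = growth of vehicle-treated control cultures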; details: S. cerevisiae rad50 mutant strain, stronger effect = higher value
In short: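 Yeast strain carrying rad50 alteration (rad50EPP+) exposed to compounds; growth inhibition measured relative to vehicle-treated controls.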

[4] = NCI Yeast Anticancer Drug Screen. Data for the rad50 strain (AID 155);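 further: 0% = growth of vehicle-only cultures of the same strain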; details: S. cerevisiae rad50 strain growth inhibition, stronger effect = higher value
In short: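 Growth of the mutant yeast was measured after compound exposure and referenced to vehicle-treated cultures.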

[5] = NCI Yeast Anticancer Drug Screen. Data for the mec2-1 strain (AID 157); details: S. cerevisiae mec2-1 strain, stronger effect = higher value
In short: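 mec2-1 yeast strain, carrying an alteration in DNA damage repair or cell cycle control, was exposed to compounds; growth inhibition was measured relative to vehicle-treated controls.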

[6] = NCI Yeast Anticancer Drug Screen. Data for the rad14 strain (AID 159);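 further: 0% = growth of vehicle-treated control cultures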; details: S. cerevisiae rad14 strain growth inhibition, stronger effect = higher value
In short: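 Here, inhibition of yeast growth was measured after compound exposure, using a strain with a genetic defect in DNA damage repair and vehicle-treated cultures as the reference.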

[7] = NCI Yeast Anticancer Drug Screen. Data for the sgs1 mgt1 strain (AID 161);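 further: 0% = growth of cultures given vehicle only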; details: S. cerevisiae sgs1 mgt1 strain, stronger effect = higher value
In short: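 Growth of a repair-deficient yeast mutant was monitored after compound treatment and expressed as inhibition relative to vehicle-treated cultures.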

[8] = NCI Yeast Anticancer Drug Screen. Data for the CLN2oe strain (AID 163);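 further: 0% = growth of vehicle-only control cultures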; details: S. cerevisiae CLN2oe strain, stronger effect = higher value
In short: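 Yeast cells carrying a defined cell-cycle control alteration were exposed to test compounds. Growth inhibition was scored against vehicle-treated control cultures.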

[9] = NCI Yeast Anticancer Drug Screen. Data for the cln2 rad14 strain (AID 165);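 further: 0% = growth equal to vehicle treated cultures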; details: S. cerevisiae cln2 rad14 strain, stronger effect = higher value
In short: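 Yeast carrying cln2 and rad14 alterations (cell cycle control and DNA damage repair) were exposed to compounds. Growth inhibition was measured against vehicle-treated controls.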

[10] = NCI Yeast Anticancer Drug Screen. Data for the bub3 strain (AID 167); details: S. cerevisiae bub3 mutant strain, stronger effect = higher value
In short: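 Whole-cell yeast assay. The mutant strain was incubated with compounds, and growth inhibition was determined by comparison with vehicle-treated cells.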

[11] = NCI Yeast Anticancer Drug Screen. Data for the wt2 strain (AID 169);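 further: 0% = growth of vehicle-treated yeast cultures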; details: S. cerevisiae wt2 strain growth inhibition, stronger effect = higher value
In short: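 Yeast cells were exposed to test compounds, and growth inhibition was measured relative to vehicle-treated controls.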

[12] = NCI Yeast Anticancer Drug Screen. Data for the mlh1 strain (AID 171);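 further: 0% = growth of vehicle-treated control cultures of the same strain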; details: S. cerevisiae mlh1 strain growth inhibition, stronger effect = higher value
In short: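 Yeast carrying a defined genetic alteration in DNA damage repair or cell cycle control were exposed to test compounds. Growth inhibition was measured relative to vehicle-treated controls.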

[13] = NCI Yeast Anticancer Drug Screen. Data for the sgs1 strain (AID 173);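 further: 0% = growth of vehicle-only control cultures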; details: S. cerevisiae sgs1 mutant, stronger effect = higher value
In short: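 Yeast mutant strains carrying defined defects in DNA damage repair or cell cycle control were exposed to test compounds. Growth inhibition was scored against vehicle-treated controls.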

[14] = NCI Yeast Anticancer Drug Screen. Data for the rad18 strain (AID 177); details: S. cerevisiae rad18 mutant growth inhibition, stronger effect = higher value
In short: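 Yeast carrying a defined DNA damage repair alteration were exposed to compounds. Growth inhibition was expressed relative to vehicle-treated controls.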

[15] = NCI Yeast Anticancer Drug Screen. Data for the mlh1 rad18 strain (AID 175); details: S. cerevisiae mlh1 rad18 strain growth inhibition, stronger effect = higher value
In short: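 Growth inhibition of the yeast strain was measured after compound exposure and expressed relative to vehicle-treated controls. The strain carries defined defects in DNA damage repair.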

[16] = at 5.0 µM (retest, dose inferred, filed as 0.5)
[17] = at 50.0 µM (retest, dose inferred, filed as 5.0)

Measured: growth inhibition

Cc1cc(N=C2C=CC(=[N+](C)C)C=C2)c(N)cc1N
inactive: [1]; at 1.2 µM -7% | [1]; at 3.7 µM -9% | [1]; at 11.0 µM 15% | [1]; at 33.0 µM 45% | [2]; at 1.2 µM 12% | [2]; at 3.7 µM 15% | [2]; at 11.0 µM 23% | [2]; at 33.0 µM 52% | [3]; at 1.2 µM -8% | [3]; at 3.7 µM -6% | [3]; at 11.0 µM -5% | [3]; at 33.0 µM 9% | [3]; at 100.0 µM 47% | [4]; at 1.2 µM -2% | [4]; at 3.7 µM 1% | [4]; [16] 54% | [4]; at 11.0 µM 15% | [4]; at 33.0 µM 52% | [4]; [17] 61% | [4]; at 50.0 µM 46.4% | [5]; at 1.2 µM -16% | [5]; at 3.7 µM -13% | [5]; [16] 50% | [5]; at 11.0 µM -3% | [5]; at 33.0 µM 23% | [5]; at 50.0 µM 45.3% | [5]; at 100.0 µM 59% | [6]; at 1.2 µM -20% | [6]; at 3.7 µM -19% | [6]; at 11.0 µM 8% | [6]; at 33.0 µM 46% | [7]; [16] -18% | [7]; [17] 65% | [7]; at 50.0 µM 63.8% | [8]; at 1.2 µM 35% | [8]; at 3.7 µM 35% | [8]; at 11.0 µM 32% | [8]; at 33.0 µM 28% | [8]; at 100.0 µM 67% | [9]; [16] 59% | [9]; [17] 57% | [9]; at 50.0 µM 39.7% | [10]; at 1.2 µM 4% | [10]; at 3.7 µM 7% | [10]; [16] 31% | [10]; at 11.0 µM 34% | [10]; at 33.0 µM 54% | [10]; [17] 21% | [10]; at 50.0 µM 62.6% | [11]; at 1.2 µM -9% | [11]; at 3.7 µM 22% | [11]; at 11.0 µM -15% | [11]; at 33.0 µM 22% | [11]; at 100.0 µM 62% | [12]; at 1.2 µM 1% | [12]; at 3.7 µM 2% | [12]; at 11.0 µM -2% | [12]; at 33.0 µM 31% | [12]; at 100.0 µM 61% | [13]; at 1.2 µM -27% | [13]; at 3.7 µM -25% | [13]; at 11.0 µM 1% | [13]; at 33.0 µM 33% | [13]; at 100.0 µM 61% | [14]; at 1.2 µM -2% | [14]; at 3.7 µM -4% | [14]; at 11.0 µM 7% | [14]; at 33.0 µM 21% | [14]; at 100.0 µM 61%
active: [1]; at 100.0 µM 72% | [2]; at 100.0 µM 75% | [4]; at 100.0 µM 71% | [5]; [17] 70% | [6]; at 100.0 µM 70% | [10]; at 100.0 µM 75%

OCCN(CCO)c1ccc2c(c1)Cc1ccccc1-2
active: [7]; [17] 71% | [13]; at 100.0 µM 76% | [15]; [17] 84% | [15]; at 50.0 µM 77.4% | [14]; at 33.0 µM 82% | [14]; at 100.0 µM 90%
inactive: [1]; at 1.2 µM -9% | [1]; at 3.7 µM -15% | [1]; at 11.0 µM 3% | [1]; at 33.0 µM 20% | [1]; at 100.0 µM 43% | [2]; at 1.2 µM 0% | [2]; at 3.7 µM 5% | [2]; at 11.0 µM 6% | [2]; at 33.0 µM 6% | [2]; at 100.0 µM 17% | [3]; at 1.2 µM -6% | [3]; at 3.7 µM -3% | [3]; at 11.0 µM 17% | [3]; at 33.0 µM 43% | [3]; at 100.0 µM 53% | [4]; at 1.2 µM -12% | [4]; at 3.7 µM -15% | [4]; [16] 13% | [4]; at 11.0 µM -13% | [4]; at 33.0 µM 34% | [4]; [17] 48% | [4]; at 50.0 µM 34.1% | [4]; at 100.0 µM 65% | [5]; at 1.2 µM -3% | [5]; at 3.7 µM -4% | [5]; [16] 1% | [5]; at 11.0 µM -4% | [5]; at 33.0 µM -7% | [5]; [17] 12% | [5]; at 50.0 µM -11.8% | [5]; at 100.0 µM 1% | [6]; at 1.2 µM 3% | [6]; at 3.7 µM -4% | [6]; at 11.0 µM 23% | [6]; at 33.0 µM 15% | [6]; at 100.0 µM 31% | [7]; [16] 8% | [7]; at 50.0 µM 52.2% | [8]; at 1.2 µM -9% | [8]; at 3.7 µM -8% | [8]; at 11.0 µM -16% | [8]; at 33.0 µM -11% | [8]; at 100.0 µM -7% | [9]; [16] 6% | [9]; [17] 6% | [9]; at 50.0 µM -2.7% | [10]; at 1.2 µM -9% | [10]; at 3.7 µM -8% | [10]; [16] 2% | [10]; at 11.0 µM -13% | [10]; at 33.0 µM -13% | [10]; [17] 27% | [10]; at 50.0 µM 10.4% | [10]; at 100.0 µM 1% | [11]; at 1.2 µM 5% | [11]; at 3.7 µM 9% | [11]; at 11.0 µM 14% | [11]; at 33.0 µM 29% | [11]; at 100.0 µM 45% | [13]; at 1.2 µM -14% | [13]; at 3.7 µM -10% | [13]; at 11.0 µM 13% | [13]; at 33.0 µM 44% | [15]; [16] 23% | [14]; at 1.2 µM -8% | [14]; at 3.7 µM 4% | [14]; at 11.0 µM 18%

Oc1ccc(Br)cc1C=NC1CCCCC1
active: [1]; at 33.0 µM 95% | [1]; at 100.0 µM 98% | [2]; at 33.0 µM 91% | [2]; at 100.0 µM 99% | [3]; at 33.0 µM 74% | [3]; at 100.0 µM 93% | [4]; at 33.0 µM 97% | [4]; at 50.0 µM 78.9% | [4]; at 100.0 µM 97% | [5]; at 33.0 µM 94% | [5]; at 50.0 µM 88.5% | [5]; at 100.0 µM 99% | [6]; at 11.0 µM 85% | [6]; at 33.0 µM 99% | [6]; at 100.0 µM 99% | [7]; [17] 99% | [7]; at 50.0 µM 85.3% | [8]; at 100.0 µM 98% | [9]; [17] 99% | [10]; [17] 99% | [10]; at 50.0 µM 87% | [10]; at 100.0 µM 97% | [11]; at 33.0 µM 74% | [11]; at 100.0 µM 99% | [12]; at 33.0 µM 96% | [12]; at 100.0 µM 99% | [13]; at 33.0 µM 92% | [13]; at 100.0 µM 98% | [15]; at 50.0 µM 77% | [14]; at 33.0 µM 92% | [14]; at 100.0 µM 97%
inactive: [1]; at 1.2 µM 0% | [1]; at 3.7 µM 15% | [1]; at 11.0 µM 35% | [2]; at 1.2 µM -24% | [2]; at 3.7 µM -18% | [2]; at 11.0 µM 6% | [3]; at 1.2 µM 3% | [3]; at 3.7 µM 12% | [3]; at 11.0 µM 35% | [4]; at 1.2 µM -14% | [4]; at 3.7 µM -18% | [4]; [16] 44% | [4]; at 11.0 µM 49% | [4]; [17] 45% | [5]; at 1.2 µM -24% | [5]; at 3.7 µM -21% | [5]; [16] 47% | [5]; at 11.0 µM 11% | [5]; [17] 60% | [6]; at 1.2 µM 15% | [6]; at 3.7 µM 24% | [7]; [16] -2% | [8]; at 1.2 µM -3% | [8]; at 3.7 µM 1% | [8]; at 11.0 µM 12% | [8]; at 33.0 µM 39% | [9]; [16] 53% | [9]; at 50.0 µM 57% | [10]; at 1.2 µM -4% | [10]; at 3.7 µM 2% | [10]; [16] 46% | [10]; at 11.0 µM 5% | [10]; at 33.0 µM 59% | [11]; at 1.2 µM -2% | [11]; at 3.7 µM 0% | [11]; at 11.0 µM 15% | [12]; at 1.2 µM -6% | [12]; at 3.7 µM 17% | [12]; at 11.0 µM 59% | [13]; at 1.2 µM 7% | [13]; at 3.7 µM 6% | [13]; at 11.0 µM 39% | [15]; [16] 32% | [15]; [17] 53% | [14]; at 1.2 µM 5% | [14]; at 3.7 µM 11% | [14]; at 11.0 µM 29%
